Outcome and AC50 data for eight compounds are collected here from PubChem BioAssay (EPA / NIEHS).

Structures are written as SMILES. Active and inactive are the calls of the source. Rule for the calls: active = hit-call score of the fitted dose curve at least 0.9, where 1 is the maximum; inactive = score below 0.9.

As a reminder, the AC50 is the midpoint of the concentration-response curve, whichever way the signal moves.

The nature of assay [1]: BSK_LPS_PGE2: BioMAP Diversity Plus: LPS Assay for Prostaglandin E2 (PGE2) Biomarker Activity (AID 2283082).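 For AC50: secreted prostaglandin E2 measured by ELISA in LPS-stimulated co-culture.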 Conditions: primary human HUVEC with PBMC; actives raise or lower the signal. A digest of the protocol:
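PGE2 release measured by ELISA in an LPS-activated co-culture of human umbilical vein endothelial cells and peripheral blood mononuclear cells, read at 24 h post-dosing. DMSO served as baseline for bidirectional curve fitting.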

Read-out in assay [2]: Macrophage colony-stimulating factor (MCSF), CSF1 (gene 1435)
Description: BSK_LPS_MCSF: BioMAP Diversity Plus: LPS Assay for Macrophage colony-stimulating factor (MCSF) Biomarker Activity (AID 2283083). Conditions: primary human HUVEC with PBMC; actives raise or lower the signal. A digest of the protocol:
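Compound is added to a human vascular primary co-culture of umbilical vein endothelium and blood mononuclear cells. After 24 h, M-CSF is quantified by ELISA. Signal changes are fitted in both directions against DMSO.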

Read-out in assay [3]: Tissue Factor, F3 (gene 2152)
As to the kind of experiment: BSK_LPS_TissueFactor: BioMAP Diversity Plus: LPS Assay for Tissue Factor Biomarker Activity (AID 2283084). The settings on record: primary human HUVEC with PBMC; actives raise or lower the signal. Put shortly:
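In this co-culture system of umbilical vein endothelium with PBMC, stimulated with LPS, cell-surface CD142 is detected by ELISA at 24 h. Endpoint values derive from bidirectional fitting, DMSO serving as baseline.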

Read-out in assay [4]: Tumor necrosis factor (Homo sapiens) (UniProt P01375)
Description: BSK_LPS_TNFa: BioMAP Diversity Plus: LPS Assay for Tumour Necrosis Factor alpha (TNFa) Biomarker Activity (AID 2283085). The settings on record: primary human HUVEC with PBMC; actives raise or lower the signal. Put shortly:
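TNFa was quantified by ELISA in LPS-activated co-cultures of human endothelial cells and PBMC, 24 h post-dosing. Both increases and decreases versus DMSO were fitted.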

Read-out in assay [5]: Vascular cell adhesion molecule 1 (VCAM1), VCAM1 (gene 7412)
As to the kind of experiment: BSK_LPS_VCAM1: BioMAP Diversity Plus: LPS Assay for Vascular cell adhesion molecule 1 (VCAM1) Biomarker Activity (AID 2283086). Conditions: primary human HUVEC with PBMC; actives raise or lower the signal. A digest of the protocol:
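VCAM-1 quantified by ELISA in an LPS-activated co-culture of human endothelial cells and peripheral blood mononuclear cells, read 24 h post-treatment. Fitted in both directions versus DMSO; parallel SRB staining flags overt cytotoxicity.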

Read-out in assay [6]: CD38, CD38 (gene 952)
As to the kind of experiment: BSK_SAg_CD38: BioMAP Diversity Plus: SAg Assay for CD38 Biomarker Activity (AID 2283087). The settings on record: primary human HUVEC with PBMC; actives raise or lower the signal. A digest of the protocol:
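CD38 quantified by ELISA (fluorescence) in a superantigen-activated endothelial cell–PBMC co-culture at 24 h post-dose. Activity fitted in both directions relative to DMSO; parallel SRB and Alamar Blue cytotoxicity read-outs.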

Read-out in assay [7]: CD40, CD40 (gene 958)
Description: BSK_SAg_CD40: BioMAP Diversity Plus: SAg Assay for CD40 Biomarker Activity (AID 2283088). The settings on record: primary human HUVEC with PBMC; actives raise or lower the signal. Put shortly: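 Fluorescence ELISA read-out of CD40 from umbilical vein endothelium plus peripheral blood mononuclear cells, sampled 24 h after dosing. Values come from bidirectional curve fitting with DMSO as baseline.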

Read-out in assay [8]: CD69, CD69 (gene 969)
As to the kind of experiment: BSK_SAg_CD69: BioMAP Diversity Plus: SAg Assay for CD69 Biomarker Activity (AID 2283089). Conditions: primary human HUVEC with PBMC; actives raise or lower the signal. Put shortly:
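ELISA, fluorescence read-out: CD69 on human umbilical vein endothelial cell + PBMC co-culture, 24 h post-dosing. Gain or loss of signal fitted bidirectionally against DMSO baseline.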

Read-out in assay [9]: Monocyte Chemoattractant Protein-1 (MCP1), CCL2 (gene 6347)
Description: BSK_SAg_MCP1: BioMAP Diversity Plus: SAg Assay for Monocyte Chemoattractant Protein-1 (MCP1) Biomarker Activity (AID 2283090). The settings on record: primary human HUVEC with PBMC; actives raise or lower the signal. Put shortly:
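Values derive from bidirectional fitting of ELISA-measured MCP1 against DMSO controls. Readings were taken 24 h after dosing human vascular endothelial cells co-cultured with peripheral blood mononuclear cells under superantigen stimulation.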

Read-out in assay [10]: E-selectin (Homo sapiens) (UniProt P16581)
As to the kind of experiment: BSK_SAg_Eselectin: BioMAP Diversity Plus: SAg Assay for Eselectin Biomarker Activity (AID 2283091). The settings on record: primary human HUVEC with PBMC; actives raise or lower the signal. Put shortly:
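Primary human endothelial cells and peripheral blood mononuclear cells were co-cultured and exposed to chemical for 24 hours. E-selectin levels were then quantified by ELISA, with bidirectional curve fitting normalised to DMSO controls.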

Read-out in assay [11]: Monokine induced gamma interferon (MIG), CXCL9 (gene 4283)
Description: BSK_SAg_MIG: BioMAP Diversity Plus: SAg Assay for Monokine induced gamma interferon (MIG) Biomarker Activity (AID 2283092). Conditions: primary human HUVEC with PBMC; actives raise or lower the signal. A digest of the protocol:
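ELISA readout of MIG/CXCL9; primary human umbilical vein endothelial cells co-cultured with peripheral blood mononuclear cells; 24 h post-dose; gain/loss fit vs DMSO baseline.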

Assay [12] in a line: BSK_SAg_PBMCCytotoxicity: PBMC Cytotoxicity Assessment in the BioMAP Diversity Plus: SAg Assay (AID 2283093).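 Note: fitted both ways against DMSO so a hit may be loss or gain of signal.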 The settings on record: primary human HUVEC with PBMC. Put shortly:
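PBMC viability by Alamar Blue reduction, fluorescence read at 546/580 nm after 6 h dye exposure. Cells were dosed 1 h before SEB plus TSST-1 activation (20 ng/mL final each), then held 90 h; endothelial/PBMC human co-culture.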

Read-out in assay [13]: Interleukin-8 (IL8), CXCL8 (gene 3576)
Description: BSK_SAg_IL8: BioMAP Diversity Plus: SAg Assay for Interleukin-8 (IL8) Biomarker Activity (AID 2283094). The settings on record: primary human HUVEC with PBMC; actives raise or lower the signal. A digest of the protocol:
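ELISA readout of IL-8 from a superantigen-activated endothelial/PBMC primary human co-culture, taken 24 h post-dosing and fitted in both directions against DMSO; parallel SRB total-protein staining flags overt cytotoxicity.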

The nature of assay [14]: BSK_SAg_Proliferation: Cell Proliferation Assessment in the BioMAP Diversity Plus: SAg Assay (AID 2283095).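 Note: relative cell number as total protein by SRB absorbance in sub-confluent culture.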 Conditions: primary human HUVEC with PBMC. A digest of the protocol: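 Relative cell number in the endothelial cell/PBMC co-culture was quantified at 96 h by SRB staining (0.1% SRB, 10% TCA fixation, read at 560 nm). Curves were fitted in both directions relative to DMSO baseline.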

The nature of assay [15]: BSK_SAg_SRB: Viability Assessment in the BioMAP Diversity Plus: SAg Assay (AID 2283096).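 Note: cells read one day after compound addition; hits may be either gain or loss of signal compared with DMSO.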 The settings on record: primary human HUVEC with PBMC. A digest of the protocol: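 Compounds were added to a human vascular co-culture of umbilical vein endothelium and PBMC. After 24 h, parallel cultures were fixed with 10% TCA, stained with 0.1% sulforhodamine B and read at 560 nm. Gain or loss of signal was fitted relative to DMSO.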

Sequence of E-selectin (Homo sapiens) (P16581 whole entry, looked up): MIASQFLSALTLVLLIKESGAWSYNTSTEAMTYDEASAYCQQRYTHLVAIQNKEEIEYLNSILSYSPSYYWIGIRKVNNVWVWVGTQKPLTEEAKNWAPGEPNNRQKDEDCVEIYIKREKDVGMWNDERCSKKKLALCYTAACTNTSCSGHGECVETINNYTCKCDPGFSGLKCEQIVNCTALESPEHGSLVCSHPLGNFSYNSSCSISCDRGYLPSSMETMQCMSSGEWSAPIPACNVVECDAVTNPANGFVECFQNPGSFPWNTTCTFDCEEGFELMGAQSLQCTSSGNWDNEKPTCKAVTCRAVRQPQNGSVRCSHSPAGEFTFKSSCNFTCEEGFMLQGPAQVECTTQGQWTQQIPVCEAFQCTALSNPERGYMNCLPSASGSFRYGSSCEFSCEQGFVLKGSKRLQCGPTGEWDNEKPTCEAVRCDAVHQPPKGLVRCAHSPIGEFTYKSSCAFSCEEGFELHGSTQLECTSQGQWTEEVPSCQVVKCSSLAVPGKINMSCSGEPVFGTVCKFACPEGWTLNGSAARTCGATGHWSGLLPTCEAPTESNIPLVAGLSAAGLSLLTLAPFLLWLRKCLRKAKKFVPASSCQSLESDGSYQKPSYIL
Sequence of Tumor necrosis factor (Homo sapiens) (P01375 whole entry, looked up): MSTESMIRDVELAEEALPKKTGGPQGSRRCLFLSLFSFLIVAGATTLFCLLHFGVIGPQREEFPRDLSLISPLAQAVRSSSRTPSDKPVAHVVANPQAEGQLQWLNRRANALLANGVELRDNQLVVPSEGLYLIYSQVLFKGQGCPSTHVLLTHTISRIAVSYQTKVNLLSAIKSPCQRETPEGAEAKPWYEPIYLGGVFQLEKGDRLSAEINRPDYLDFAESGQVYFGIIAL

For `O=Cc1ccco1`, the outcome in [1], in assay [2], in assay [3], in assay [4], in [5] and in [6] was inactive. Also, the result in [7], in assay [8], in assay [9], in [10], in assay [11] and in assay [12] was inactive. The outcome in [13], in assay [14] and in assay [15] was inactive.

Turning to `C1=Cc2cccc3cccc1c23`, the outcome in assay [1], in assay [2], in assay [3], in [4], in [5] and in assay [6] was inactive. Also, the outcome in [7], in assay [8], in [9], in [10], in [11] and in assay [12] was inactive. For the same compound, the result in assay [13], in [14] and in assay [15] was inactive.

Regarding `OCCCl`, the outcome in [1], in assay [2], in assay [3], in [4], in assay [5] and in [6] was inactive. For the same compound, the outcome in assay [7], in assay [8], in assay [9], in [10], in assay [11] and in assay [12] was inactive. Further, the result in assay [13], in assay [14] and in [15] was inactive.

For the compound `CN(C)c1ccc(C(=O)c2ccc(N(C)C)cc2)cc1`, the AC50 is 2.63 µM (active) in assay [1]; 14.4 µM (active) in assay [5]; 20 µM (active) in assay [6]; 0.578 µM (active) in assay [14]; 14.6 µM (active) in [15]. For the same compound, the outcome in assay [2], in assay [3], in assay [4], in [7], in assay [8] and in [9] was inactive. In addition, the outcome in assay [10], in [11], in assay [12] and in assay [13] was inactive.

For `Brc1ccc(Oc2ccccc2)cc1`, the outcome in assay [1], in assay [2], in assay [3], in assay [4], in assay [5] and in assay [6] was inactive. Further, the result in assay [7], in assay [8], in [9], in [10], in [11] and in [12] was inactive. The result in assay [13], in [14] and in assay [15] was inactive.

Turning to `Nc1cc(Cl)cc(C(=O)O)c1Cl`, the outcome in [1], in assay [2], in [3], in assay [4], in assay [5] and in [6] was inactive. Also, the outcome in [7], in assay [8], in [9], in assay [10], in [11] and in assay [12] was inactive. In addition, the outcome in assay [13], in [14] and in [15] was inactive.

`CNC(=O)Oc1cccc2c1OC(C)(C)C2`: the outcome in assay [1], in [2], in assay [3], in assay [4], in assay [5] and in assay [6] was inactive. For the same compound, the outcome in assay [7], in assay [8], in [9], in assay [10], in [11] and in assay [12] was inactive. The outcome in [13], in assay [14] and in [15] was inactive.

Consider `OCCOCCO`, for which the result in assay [1], in [2], in [3], in assay [4], in assay [5] and in assay [6] was inactive. Besides, the result in assay [7], in assay [8], in assay [9], in [10], in [11] and in [12] was inactive. In addition, the outcome in [13], in [14] and in assay [15] was inactive.
